These results are taken from PubChem BioAssay (Tox21).

Results filed as inconclusive are left out. A call without a number means that no potency is given here. Unmarked numbers belong to inactive results. Activity calls are given as the source filed them. Calls come from the whole dose curve; as a rule, active = well fitted cell-killing curve with a large enough effect in the repeat runs; inconclusive = weak or mixed curves, or effect the other way; inactive = no such curve, though single readings can be large or run the other way.

This test in a line: qHTS assay to identify small molecule antagonists of the progesterone receptor (PR) signaling pathway - cell viability counter screen (AID 1346798). Note: nearly all actives have a fitted effect of over 50% in size. Conditions: PR-UAS-bla HEK293T viability, CellTiter-Glo luminescence, 16 h; series mostly up to 92.4 µM; activity change, negative = cytotoxicity: at the top concentration. An excerpt:
National Center for Advancing Translational Sciences [NCATS]
NIH Chemical Genomics Center [NCGC]
U.S. Environmental Protection Agency [EPA]
National Institutes of Environmental Health Sciences [NIEHS]
National Toxicology Program [NTP]
U.S. Food and Drug Administration [FDA]
Progesterone receptor (PR), a nuclear hormone receptor, plays an important role in development, metabolic homeostasis and reproduction. It is activated by the steroid hormone progesterone. Endocrine disrupting chemicals (EDCs) and their interactions with steroid hormone receptors like PR causes disruption of normal endocrine function. To identify the compounds that inhibit PR signaling, a PR-UAS-bla GripTite cell line i.e. PR-UAS-bla HEK293T (Invitrogen, Carlsbad, CA, USA) containing a beta-lactamase reporter gene under the control of an UAS response element was used to screen Tox21 10K compound library. The cytotoxicity of the Tox21 compound library against the PR-bla cell line was tested in parallel by measuring the cell viability using CellTiter-Glo assay in the same wells.
Tox21 Assay Protocol Summary:
PR-UAS-bla HEK293T cells were dispensed at 3,000 cells/4 uL of assay medium containing 2% charcoal stripped FBS per well into black wall/clear-bottom 1536-well plates using a Multidrop Combi (ThermoFisher Scientific, Waltham, MA) dispenser. After the assay plates were incubated at a 37C and 5% CO2 for 4 hr, 23 nL of compounds dissolved in DMSO, positive controls or DMSO only was transferred to the assay plate by a Pintool station (Kalypsys, San Diego, CA), followed by addition of 1 uL of R5020 in assay medium using a Flying Reagent Dispenser (FRD, Aurora Discovery, San Diego, CA). The plates were incubated at 37C and 5% CO2 for 16 hr. Then 1 uL of LiveBLAzer B/G FRET substrate was added using a Flying Reagent Dispenser, the plates were incubated at room temperature for 2 hours, and fluorescence intensity was measured by an Envision plate reader (PerkinElmer, Shelton, CT). For cell viability readout that measures cytotoxicity, 4 uL/well of CellTiter-Glo reagent was added into the assay plates using a FRD. After 30 min incubation at room temperature, the luminescence intensity in the plates was measured using a ViewLux (PerkinElmer) plate reader.
For the compound `OCCCCO`, the Potency entry was “inactive”.

Take `Sc1ccccc1`: the Potency result is “inactive”.

Take `Nc1nc(N)nc(NC2CC2)n1`: the Potency entry was “inactive”.

Regarding `CNC(=O)Oc1cccc2ccccc12`, the Potency result was “inactive”.

For the compound `Cc1ccc(N)cc1`, the Potency entry was “inactive”.

In the case of `C[C@H]1C(=O)O[C@@H]2CCN3CC=C(COC(=O)[C@](C)(O)[C@]1(C)O)[C@H]23`, the Potency entry was “inactive”.

With `OC[C@@H](O)[C@H]1O[C@@H]2O[C@H](C(Cl)(Cl)Cl)O[C@@H]2[C@H]1O`, the Potency entry is “inactive”.

As for `CNC(=O)O/N=C/C(C)(C)S(C)(=O)=O`, the Potency result is “inactive”.

As to `N#Cc1ccccn1`, the Potency result is “inactive”.

Take `Cc1cccc(N)c1C`: the Potency result was “inactive”.

With `Oc1ccc(Cl)cc1`, the Potency result was “inactive”.

As to `Nc1ccc(N)cc1`, the Potency result is “inactive”.

With `Cc1ccc(N=C=O)cc1N=C=O`, the Potency result is “inactive”.

Turning to `COP(=S)(OC)Oc1ccc(SC)c(C)c1`, the Potency result is “inactive”.

In the case of `FC(F)(F)c1ccc(Cl)cc1`, the Potency result was “inactive”.

Regarding `CNCC(O)c1ccc(O)cc1` (stereo not given), the Potency entry is “inactive”.

Regarding `COc1nc(NC(C)C)nc(NC(C)C)n1`, the “activity change, negative = cytotoxicity” value was 4.16%.

Regarding `CC(C)(C)C(=O)CCl`, the “activity change, negative = cytotoxicity” value was -1.24%.

In the case of `COC(=O)Nc1cccc(OC(=O)Nc2cccc(C)c2)c1`, the “activity change, negative = cytotoxicity” value is -3.08%.

`c1ccc2c(c1)CCCC2`: the Potency entry is “inactive”.

Take `Cl/C=C/Cl`: the Potency entry was “inactive”.

In the case of `O=C(O)c1cc(Oc2ccc(C(F)(F)F)cc2Cl)ccc1[N+](=O)[O-]`, the Potency entry is “inactive”.

Take `Nc1ccc([As](=O)(O)O)cc1`: the Potency entry is “inactive”.

Consider `Cc1ccccc1N`, for which the Potency result was “inactive”.

In the case of `CCCCCCCCCCCCCCCCCC(=O)O`, the Potency result was “inactive”.

As to `NNc1ccccc1`, the Potency entry was “inactive”.

As to `CC(=O)C1CCOC1=O` (stereo not given), the Potency entry was “inactive”.

With `CN(C)NC(=O)CCC(=O)O`, the Potency entry is “inactive”.

`C/C=C/c1ccc2c(c1)OCO2`: the Potency result is “inactive”.

Consider `O=[N+]([O-])c1cc([As](=O)(O)O)ccc1O`, for which the Potency result is “inactive”.

Take `Nc1ncc([N+](=O)[O-])s1`: the Potency result was “inactive”.

Take `CCOC(=O)CC(SP(=O)(OC)OC)C(=O)OCC` (stereo not given): the Potency result was “inactive”.

In the case of `CCNc1nc(Cl)nc(NC(C)C)n1`, the Potency entry is “inactive”.

In the case of `[N-]=[N+]=CC(=O)OC[C@H](N)C(=O)O`, the Potency result was “inactive”.

With `CN1C(=O)CCS(=O)(=O)C1c1ccc(Cl)cc1` (stereo not given), the Potency result is “inactive”.

Consider `Cc1cccc(C)c1N`, for which the Potency entry is “inactive”.

For the compound `CCOc1ccc(N)cc1`, the Potency result is “inactive”.

Take `O=[N+]([O-])c1ccc(Cl)c(Cl)c1`: the Potency result is “inactive”.

Consider `C=CC#N`, for which the Potency entry is “inactive”.

As for `CCCOC(=O)c1ccccc1C(=O)OCCC`, the Potency entry is “inactive”.
